# Laboratory results published in PubChem BioAssay (EPA / NIEHS).
# Values joined by “and” are separate entries in the source; they are usually repeats but may differ in a detail not shown here. Equal values may be shown once. Inconclusive results are not listed. The source holds several records for some structures; these can differ, active in one and inactive in another. Active and inactive are the calls of the source. How the source made its calls: active means hit-call score of the fitted dose curve at least 0.9, where 1 is the maximum; inconclusive means response in the unintended direction; inactive means score below 0.9.
# How the values were obtained:
# [1] = TOX21_p53_BLA_p2_viability: Viability Assessment in the Tox21 HCT-116 p53 Agonism Beta-lactamase Assay, Phase 2 (AID 2283591);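 further: compound exposure lasted 16 h at 37 °C; actives lower the ATP signal meaning cytotoxicity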
# In short: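 HCT-116 p53-bla cells (4000/well) rested 5 h at 37C, then received compounds in DMSO (217-fold dilution) for 16 h at 37C, 5% CO2. After the CCF4 read, CellTiter-Glo was added; ATP luminescence was read after 30 min at room temperature.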
# [2] = biological target: Cellular tumor antigen p53 (Homo sapiens) (UniProt P04637); test: TOX21_p53_BLA_p2_ratio: Tox21 HCT-116 p53 Agonism Beta-lactamase Assay, Ratio, Phase 2 (AID 2283592)
# Chain of Cellular tumor antigen p53 (Homo sapiens) (P04637 whole entry, looked up): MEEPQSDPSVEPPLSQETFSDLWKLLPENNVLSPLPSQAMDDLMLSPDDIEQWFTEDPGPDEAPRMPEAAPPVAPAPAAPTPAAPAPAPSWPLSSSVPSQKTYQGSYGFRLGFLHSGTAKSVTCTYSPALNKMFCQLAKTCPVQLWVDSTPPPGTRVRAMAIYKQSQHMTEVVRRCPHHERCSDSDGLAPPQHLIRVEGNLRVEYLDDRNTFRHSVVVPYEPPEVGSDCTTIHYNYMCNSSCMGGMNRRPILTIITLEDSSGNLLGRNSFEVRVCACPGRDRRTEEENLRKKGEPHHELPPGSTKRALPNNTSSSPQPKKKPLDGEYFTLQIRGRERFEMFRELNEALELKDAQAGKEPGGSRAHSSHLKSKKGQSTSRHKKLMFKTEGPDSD
# In short: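 An inducible beta-lactamase reporter in HCT116 cells signals p53 pathway activation. After 16 h chemical exposure at 37C, cells load CCF4-AM substrate for 2 h at room temperature; activity is the cleaved/uncleaved emission ratio relative to DMSO.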
# [3] = TOX21_p53_BLA_p3_viability: Viability Assessment in the Tox21 HCT-116 p53 Agonism Beta-lactamase Assay, Phase 3 (AID 2283593);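 further: cells exposed to compound for 16 h before reading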
# In short: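 HCT-116 cells (4000/well) rested 5 h at 37C, then got DMSO compounds by pin tool (217-fold dilution) for 16 h at 37C, 5% CO2. After the bla read, CellTiter-Glo was added and luminescence read at 30 min, room temperature.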
# [4] = ATG_XTT_Cytotoxicity: Cytotoxicity Assessment in the Attagene TRANS-FACTORIAL HepG2 Assay (AID 2283584)
# In short: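 Transfect HepG2 with GAL4-UAS reporter units, dose compound, incubate 24 h, then measure viable cell number by XTT. Fit concentration response against DMSO baseline.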
smiles,measurement,setting,value
O=C(OC1CCCCC1)c1ccccc1C(=O)OC1CCCCC1,outcome,[1],inactive
same,outcome,[2],inactive
same,outcome,[3],inactive
CCOP(OCC)OCC,outcome,[2],inactive
same,outcome,[3],inactive
OCc1ccco1,outcome,[4],inactive
same,outcome,[2],inactive
same,outcome,[3],inactive
c1cc[c]([Hg][c]2ccccc2)cc1,outcome,[1],inactive
same,AC50,[2],15.2 µM (active)
[O-][Cl+2]([O-])O,outcome,[4],inactive
same,outcome,[2],inactive
same,outcome,[3],inactive
CC(=O)C(Cl)C(=O)N(C)C (stereo not given),outcome,[4],inactive
same,outcome,[2],inactive
CC(C)c1ccc(CO)cc1,outcome,[1],inactive
same,outcome,[2],inactive
same,outcome,[3],inactive
CCOP(=O)(CN(CCO)CCO)OCC,outcome,[4],inactive
same,outcome,[2],inactive
same,outcome,[3],inactive
OCC(O)CCl (stereo not given),outcome,[2],inactive
same,outcome,[3],inactive
O=C(CCl)CCl,outcome,[4],inactive
same,outcome,[1],inactive
same,AC50,[3],19.3 µM (active) and 22.3 µM (active)
COc1ccccc1OC,outcome,[4],inactive
same,outcome,[2],inactive
same,outcome,[3],inactive
C=C(C)C#N,outcome,[4],inactive
same,outcome,[2],inactive
same,outcome,[3],inactive
CC(=O)c1cc(C(C)(C)C)cc2c1CCC2(C)C,outcome,[4],inactive
same,outcome,[1],inactive
same,outcome,[2],inactive
same,outcome,[3],inactive
Cl/C=C/Cl,outcome,[4],inactive
same,outcome,[2],inactive
same,outcome,[3],inactive
NN=C(N)N,outcome,[2],inactive
COP(=S)(OC)Oc1c(Cl)cc(C)cc1Cl,outcome,[1],inactive
same,outcome,[2],inactive
P.[In],outcome,[1],inactive
same,outcome,[3],inactive
CC(C#N)CCC#N (stereo not given),outcome,[4],inactive
same,outcome,[1],inactive
same,outcome,[3],inactive
NNC(=S)NN,outcome,[1],inactive
same,outcome,[2],inactive
same,outcome,[3],inactive
COP(=S)(OC)Oc1cc(Cl)c(Br)cc1Cl,outcome,[1],inactive
same,AC50,[2],70.1 µM (active)
same,outcome,[3],inactive
CCOC(=O)CP(=O)(OCC)OCC,outcome,[4],inactive
same,outcome,[2],inactive
same,outcome,[3],inactive
c1ccc(N=NNc2ccccc2)cc1,outcome,[1],inactive
same,outcome,[2],inactive
same,outcome,[3],inactive
COP(=O)(OC)O/C(=C\Cl)c1cc(Cl)c(Cl)cc1Cl,outcome,[4],inactive
same,outcome,[2],inactive
same,outcome,[3],inactive
CCC[CH2][Sn]([Cl])([Cl])[Cl],outcome,[1],inactive
same,outcome,[2],inactive
CCCCCCCCCCCCCCCC[n+]1ccccc1,AC50,[1],48.8 µM (active) and 69.6 µM (active)
same,outcome,[1],inactive
same,AC50,[3],45.6 µM (active) and 81 µM (active) and 46.1 µM (active)
same,outcome,[3],inactive
O=C(Cc1ccccc1)c1ccccc1,outcome,[1],inactive
same,outcome,[2],inactive
COP(=S)(OC)Oc1ccc(Sc2ccc(OP(=S)(OC)OC)cc2)cc1,outcome,[1],inactive
same,outcome,[2],inactive
same,outcome,[3],inactive
CCCCP(CCCC)CCCC,outcome,[1],inactive
same,outcome,[2],inactive
same,outcome,[3],inactive
O=S(=O)(c1ccc(Cl)cc1)c1ccc(Cl)cc1,outcome,[4],inactive
same,outcome,[1],inactive
same,outcome,[2],inactive
same,outcome,[3],inactive
NC(=O)CF,outcome,[1],inactive
same,outcome,[2],inactive
COP(=S)(OC)Oc1cc(Cl)c(Cl)cc1Cl,outcome,[1],inactive
same,outcome,[2],inactive
same,outcome,[3],inactive
Nc1ccc(N=Nc2ccc(-c3ccc(N=Nc4c(S(=O)(=O)O)cc5cc(S(=O)(=O)O)c(N=Nc6ccccc6)c(O)c5c4N)cc3)cc2)c(N)c1,outcome,[2],inactive
same,outcome,[3],inactive
ClCc1cccnc1,outcome,[1],inactive
same,outcome,[2],inactive
COc1cc(OC)nc(NC(=O)NS(=O)(=O)c2ncccc2C(=O)N(C)C)n1,outcome,[2],inactive
